From ChEMBL document CHEMBL2218924, “A broad activity screen in support of a chemogenomic map for kinase signalling research and drug discovery” (Biochem J, 2013)

Key:
[1] = target: G protein-coupled receptor kinase 5 (Homo sapiens) (UniProt P34947); settings: at 1 µM
[2] = target: Vascular endothelial growth factor receptor 3 (Homo sapiens) (UniProt P35916); settings: at 10 µM
[3] = target: Macrophage colony-stimulating factor 1 receptor (Homo sapiens) (UniProt P07333); settings: at 1 µM
[4] = target: Macrophage colony-stimulating factor 1 receptor (Homo sapiens) (UniProt P07333); settings: at 10 µM
[5] = target: Tyrosine-protein kinase Fyn (Homo sapiens) (UniProt P06241); settings: at 1 µM
Chain of Tyrosine-protein kinase Fyn (Homo sapiens) (P06241 2-537 limits assumed): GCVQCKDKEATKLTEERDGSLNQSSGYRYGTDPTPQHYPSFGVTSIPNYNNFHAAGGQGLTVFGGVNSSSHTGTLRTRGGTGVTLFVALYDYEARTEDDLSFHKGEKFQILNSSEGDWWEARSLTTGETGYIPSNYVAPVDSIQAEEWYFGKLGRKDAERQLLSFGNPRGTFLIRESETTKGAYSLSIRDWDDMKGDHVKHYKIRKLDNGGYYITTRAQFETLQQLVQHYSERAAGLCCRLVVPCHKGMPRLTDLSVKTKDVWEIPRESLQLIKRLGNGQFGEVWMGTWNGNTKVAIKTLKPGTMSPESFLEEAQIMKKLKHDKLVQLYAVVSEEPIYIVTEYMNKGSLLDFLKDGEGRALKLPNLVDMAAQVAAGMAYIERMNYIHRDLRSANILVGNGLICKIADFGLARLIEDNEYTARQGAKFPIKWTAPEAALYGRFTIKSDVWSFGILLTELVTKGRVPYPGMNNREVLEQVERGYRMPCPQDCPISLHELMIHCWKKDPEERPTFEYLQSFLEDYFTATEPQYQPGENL

[6] = target: Tyrosine-protein kinase Fyn (Homo sapiens) (UniProt P06241); settings: at 10 µM
[7] = target: T1, Mitogen-activated protein kinase kinase kinase kinase 2 (Homo sapiens) (UniProt Q12851); settings: at 1 µM
T1 sequence (whole entry): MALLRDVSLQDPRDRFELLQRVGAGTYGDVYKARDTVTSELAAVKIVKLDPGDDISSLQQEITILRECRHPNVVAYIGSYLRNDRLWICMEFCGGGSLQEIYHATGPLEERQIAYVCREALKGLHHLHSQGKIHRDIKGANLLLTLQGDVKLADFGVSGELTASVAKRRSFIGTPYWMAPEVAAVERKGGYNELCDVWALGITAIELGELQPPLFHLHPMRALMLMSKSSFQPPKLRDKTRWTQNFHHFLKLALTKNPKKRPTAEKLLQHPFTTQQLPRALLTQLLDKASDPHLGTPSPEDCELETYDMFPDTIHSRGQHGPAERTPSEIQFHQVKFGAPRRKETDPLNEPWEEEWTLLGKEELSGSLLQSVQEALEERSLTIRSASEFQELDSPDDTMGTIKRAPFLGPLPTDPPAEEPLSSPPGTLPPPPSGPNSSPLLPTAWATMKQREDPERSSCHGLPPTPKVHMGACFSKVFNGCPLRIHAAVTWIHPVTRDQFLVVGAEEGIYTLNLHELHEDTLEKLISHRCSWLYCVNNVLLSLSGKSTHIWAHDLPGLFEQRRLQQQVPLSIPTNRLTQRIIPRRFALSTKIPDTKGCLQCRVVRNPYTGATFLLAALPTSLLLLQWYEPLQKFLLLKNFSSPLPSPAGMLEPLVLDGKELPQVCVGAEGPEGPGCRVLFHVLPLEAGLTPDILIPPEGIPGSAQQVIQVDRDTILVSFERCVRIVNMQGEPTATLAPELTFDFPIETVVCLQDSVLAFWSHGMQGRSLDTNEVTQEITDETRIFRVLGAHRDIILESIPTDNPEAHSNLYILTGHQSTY

[8] = target: T1, Mitogen-activated protein kinase kinase kinase kinase 2 (Homo sapiens); settings: at 10 µM
[9] = target: G protein-coupled receptor kinase 5 (Homo sapiens) (UniProt P34947); settings: at 10 µM
[10] = target: G protein-coupled receptor kinase 6 (Homo sapiens) (UniProt P43250); settings: at 1 µM
Chain of G protein-coupled receptor kinase 6 (Homo sapiens) (P43250 whole entry, looked up): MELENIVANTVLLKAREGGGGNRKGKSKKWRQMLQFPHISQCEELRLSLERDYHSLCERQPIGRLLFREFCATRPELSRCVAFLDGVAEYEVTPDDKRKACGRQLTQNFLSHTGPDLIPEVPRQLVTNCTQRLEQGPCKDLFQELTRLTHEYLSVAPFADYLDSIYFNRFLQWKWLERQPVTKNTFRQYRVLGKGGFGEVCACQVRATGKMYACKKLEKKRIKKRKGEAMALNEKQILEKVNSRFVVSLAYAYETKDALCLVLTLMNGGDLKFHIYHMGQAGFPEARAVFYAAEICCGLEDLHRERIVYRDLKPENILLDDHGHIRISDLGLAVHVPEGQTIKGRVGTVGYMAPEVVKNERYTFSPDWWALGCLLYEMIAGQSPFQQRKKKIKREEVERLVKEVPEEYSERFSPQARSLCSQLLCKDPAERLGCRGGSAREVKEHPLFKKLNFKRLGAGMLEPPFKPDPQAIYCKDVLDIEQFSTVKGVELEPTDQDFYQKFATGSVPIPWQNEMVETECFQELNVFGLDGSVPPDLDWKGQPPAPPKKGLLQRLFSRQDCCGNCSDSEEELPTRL

[11] = target: G protein-coupled receptor kinase 6 (Homo sapiens) (UniProt P43250); settings: at 10 µM
[12] = target: T2, Rhodopsin kinase GRK7 (Homo sapiens) (UniProt Q8WTQ7); settings: at 1 µM
T2 sequence (whole entry): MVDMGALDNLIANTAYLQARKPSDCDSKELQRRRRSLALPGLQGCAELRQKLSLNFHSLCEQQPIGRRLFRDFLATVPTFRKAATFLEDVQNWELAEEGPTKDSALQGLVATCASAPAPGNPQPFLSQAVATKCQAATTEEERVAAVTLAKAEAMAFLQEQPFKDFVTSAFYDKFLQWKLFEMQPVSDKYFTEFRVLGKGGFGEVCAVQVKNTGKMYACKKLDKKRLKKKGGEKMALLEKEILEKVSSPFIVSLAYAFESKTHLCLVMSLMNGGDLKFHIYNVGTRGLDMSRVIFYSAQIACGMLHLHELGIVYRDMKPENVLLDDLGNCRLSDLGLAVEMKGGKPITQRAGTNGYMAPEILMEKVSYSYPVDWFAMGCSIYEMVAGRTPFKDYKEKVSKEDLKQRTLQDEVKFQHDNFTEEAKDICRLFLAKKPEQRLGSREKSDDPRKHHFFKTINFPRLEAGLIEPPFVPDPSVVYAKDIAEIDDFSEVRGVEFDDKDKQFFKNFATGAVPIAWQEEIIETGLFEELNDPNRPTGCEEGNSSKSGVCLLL

[13] = target: T2, Rhodopsin kinase GRK7 (Homo sapiens); settings: at 10 µM
[14] = target: Glycogen synthase kinase-3 alpha (Homo sapiens) (UniProt P49840); settings: at 1 µM
[15] = target: Glycogen synthase kinase-3 alpha (Homo sapiens) (UniProt P49840); settings: at 10 µM
[16] = target: Glycogen synthase kinase-3 beta (Homo sapiens) (UniProt P49841); settings: at 1 µM
Chain of Glycogen synthase kinase-3 beta (Homo sapiens) (P49841 whole entry, looked up): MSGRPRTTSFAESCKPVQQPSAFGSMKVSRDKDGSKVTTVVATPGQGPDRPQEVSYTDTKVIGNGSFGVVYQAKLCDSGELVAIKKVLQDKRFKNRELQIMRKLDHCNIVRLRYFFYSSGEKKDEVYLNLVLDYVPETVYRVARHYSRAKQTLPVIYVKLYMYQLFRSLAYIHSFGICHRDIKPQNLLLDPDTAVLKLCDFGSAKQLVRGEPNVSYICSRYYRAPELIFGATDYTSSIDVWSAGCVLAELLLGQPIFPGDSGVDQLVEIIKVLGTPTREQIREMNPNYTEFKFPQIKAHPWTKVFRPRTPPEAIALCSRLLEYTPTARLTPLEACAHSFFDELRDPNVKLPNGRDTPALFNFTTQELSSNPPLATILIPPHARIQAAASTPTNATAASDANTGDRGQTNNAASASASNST

[17] = target: Glycogen synthase kinase-3 beta (Homo sapiens) (UniProt P49841); settings: at 10 µM
[18] = target: Homeodomain-interacting protein kinase 1 (Homo sapiens) (UniProt Q86Z02); settings: at 1 µM
Chain of Homeodomain-interacting protein kinase 1 (Homo sapiens) (Q86Z02 whole entry, looked up): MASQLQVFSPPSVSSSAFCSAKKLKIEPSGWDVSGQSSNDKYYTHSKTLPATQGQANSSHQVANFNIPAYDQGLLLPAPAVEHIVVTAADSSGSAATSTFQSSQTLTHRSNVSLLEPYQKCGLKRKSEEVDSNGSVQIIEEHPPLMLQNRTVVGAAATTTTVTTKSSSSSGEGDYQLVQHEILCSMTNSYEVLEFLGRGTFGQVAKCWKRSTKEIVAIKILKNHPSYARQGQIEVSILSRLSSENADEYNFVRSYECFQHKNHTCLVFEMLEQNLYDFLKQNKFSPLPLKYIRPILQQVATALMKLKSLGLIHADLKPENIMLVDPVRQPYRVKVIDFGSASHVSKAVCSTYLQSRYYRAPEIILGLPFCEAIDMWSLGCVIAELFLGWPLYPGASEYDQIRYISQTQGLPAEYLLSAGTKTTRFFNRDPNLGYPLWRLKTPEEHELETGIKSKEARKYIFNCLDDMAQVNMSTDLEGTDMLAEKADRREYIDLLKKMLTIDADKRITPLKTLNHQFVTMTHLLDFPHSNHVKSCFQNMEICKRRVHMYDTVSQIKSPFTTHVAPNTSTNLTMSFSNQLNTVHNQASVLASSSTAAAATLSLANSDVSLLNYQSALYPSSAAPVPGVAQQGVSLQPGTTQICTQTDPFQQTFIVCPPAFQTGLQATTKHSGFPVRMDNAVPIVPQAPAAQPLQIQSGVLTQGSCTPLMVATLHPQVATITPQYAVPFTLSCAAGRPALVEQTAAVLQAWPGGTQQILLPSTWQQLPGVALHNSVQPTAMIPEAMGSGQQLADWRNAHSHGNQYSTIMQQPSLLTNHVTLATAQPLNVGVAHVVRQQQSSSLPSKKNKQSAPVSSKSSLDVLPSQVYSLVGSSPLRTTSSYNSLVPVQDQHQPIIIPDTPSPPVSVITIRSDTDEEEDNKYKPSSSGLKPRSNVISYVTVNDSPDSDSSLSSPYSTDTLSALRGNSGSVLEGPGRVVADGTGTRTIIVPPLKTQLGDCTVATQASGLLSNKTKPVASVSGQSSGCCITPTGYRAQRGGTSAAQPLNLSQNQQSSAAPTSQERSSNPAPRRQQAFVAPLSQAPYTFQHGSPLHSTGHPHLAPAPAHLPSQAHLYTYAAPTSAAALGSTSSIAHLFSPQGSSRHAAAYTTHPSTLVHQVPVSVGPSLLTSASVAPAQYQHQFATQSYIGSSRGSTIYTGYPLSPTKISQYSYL

[19] = target: Homeodomain-interacting protein kinase 1 (Homo sapiens) (UniProt Q86Z02); settings: at 10 µM
[20] = target: Homeodomain-interacting protein kinase 2 (Homo sapiens) (UniProt Q9H2X6); settings: at 1 µM
Chain of Homeodomain-interacting protein kinase 2 (Homo sapiens) (Q9H2X6 whole entry, looked up): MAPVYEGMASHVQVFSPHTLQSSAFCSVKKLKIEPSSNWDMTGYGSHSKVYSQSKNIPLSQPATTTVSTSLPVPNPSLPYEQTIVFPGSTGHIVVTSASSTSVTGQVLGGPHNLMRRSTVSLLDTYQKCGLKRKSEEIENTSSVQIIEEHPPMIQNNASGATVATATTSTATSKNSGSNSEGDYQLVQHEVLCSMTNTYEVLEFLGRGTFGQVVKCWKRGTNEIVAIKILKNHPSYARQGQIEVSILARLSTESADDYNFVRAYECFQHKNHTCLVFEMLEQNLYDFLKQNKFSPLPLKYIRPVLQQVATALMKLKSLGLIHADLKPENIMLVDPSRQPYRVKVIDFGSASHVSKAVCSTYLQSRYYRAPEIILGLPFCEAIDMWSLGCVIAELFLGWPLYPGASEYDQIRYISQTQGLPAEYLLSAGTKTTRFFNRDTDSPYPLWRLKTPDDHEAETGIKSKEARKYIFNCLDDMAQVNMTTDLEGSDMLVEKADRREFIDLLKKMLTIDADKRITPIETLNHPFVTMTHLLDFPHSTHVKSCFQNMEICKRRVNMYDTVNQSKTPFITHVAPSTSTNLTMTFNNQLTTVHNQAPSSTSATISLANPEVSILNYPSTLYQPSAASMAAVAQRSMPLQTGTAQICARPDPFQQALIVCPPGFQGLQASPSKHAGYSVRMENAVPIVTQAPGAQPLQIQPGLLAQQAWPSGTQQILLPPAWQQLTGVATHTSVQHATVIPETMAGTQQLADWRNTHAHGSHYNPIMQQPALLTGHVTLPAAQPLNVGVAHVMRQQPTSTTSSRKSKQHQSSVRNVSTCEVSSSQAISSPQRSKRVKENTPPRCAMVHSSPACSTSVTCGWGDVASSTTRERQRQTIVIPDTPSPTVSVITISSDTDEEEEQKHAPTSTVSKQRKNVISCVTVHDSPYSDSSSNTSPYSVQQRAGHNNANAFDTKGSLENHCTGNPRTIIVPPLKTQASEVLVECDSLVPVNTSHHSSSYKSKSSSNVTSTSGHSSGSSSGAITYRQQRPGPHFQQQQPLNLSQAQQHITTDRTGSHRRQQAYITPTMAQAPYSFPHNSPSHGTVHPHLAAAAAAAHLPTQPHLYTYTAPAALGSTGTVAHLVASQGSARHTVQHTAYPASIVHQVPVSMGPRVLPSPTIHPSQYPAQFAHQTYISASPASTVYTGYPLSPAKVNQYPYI

Chain of Macrophage colony-stimulating factor 1 receptor (Homo sapiens) (P07333 whole entry): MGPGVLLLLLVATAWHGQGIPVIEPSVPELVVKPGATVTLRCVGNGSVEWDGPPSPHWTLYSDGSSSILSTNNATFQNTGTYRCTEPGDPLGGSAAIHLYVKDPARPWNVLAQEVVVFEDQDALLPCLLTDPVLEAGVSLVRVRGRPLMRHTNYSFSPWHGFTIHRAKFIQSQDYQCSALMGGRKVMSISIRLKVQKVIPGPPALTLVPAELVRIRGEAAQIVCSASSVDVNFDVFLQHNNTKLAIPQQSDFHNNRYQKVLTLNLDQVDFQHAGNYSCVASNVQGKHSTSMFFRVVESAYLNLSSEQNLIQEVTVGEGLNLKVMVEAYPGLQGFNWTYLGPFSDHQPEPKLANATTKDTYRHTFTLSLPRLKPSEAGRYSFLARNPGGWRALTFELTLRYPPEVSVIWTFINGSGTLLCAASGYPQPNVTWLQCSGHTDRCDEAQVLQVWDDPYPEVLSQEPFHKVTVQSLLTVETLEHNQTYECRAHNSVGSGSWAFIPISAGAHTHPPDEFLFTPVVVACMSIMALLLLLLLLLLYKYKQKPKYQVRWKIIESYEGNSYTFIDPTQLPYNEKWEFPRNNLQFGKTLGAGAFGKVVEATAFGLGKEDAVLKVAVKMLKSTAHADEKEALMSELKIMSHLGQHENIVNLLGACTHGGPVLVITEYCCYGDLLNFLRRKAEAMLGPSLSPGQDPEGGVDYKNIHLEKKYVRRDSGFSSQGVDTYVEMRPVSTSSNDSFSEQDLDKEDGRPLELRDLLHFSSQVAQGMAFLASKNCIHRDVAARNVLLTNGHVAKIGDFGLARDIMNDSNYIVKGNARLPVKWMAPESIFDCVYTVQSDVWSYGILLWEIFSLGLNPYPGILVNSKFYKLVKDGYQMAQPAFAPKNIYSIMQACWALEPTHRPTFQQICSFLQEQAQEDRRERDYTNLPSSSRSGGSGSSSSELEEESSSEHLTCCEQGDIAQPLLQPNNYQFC

Row | Structure (SMILES) | residual activity [1] [%] | residual activity [2] [%] | residual activity [3] [%] | residual activity [4] [%] | residual activity [5] [%] | residual activity [6] [%] | residual activity [7] [%] | residual activity [8] [%] | residual activity [9] [%] | residual activity [10] [%] | residual activity [11] [%] | residual activity [12] [%] | residual activity [13] [%] | residual activity [14] [%] | residual activity [15] [%] | residual activity [16] [%] | residual activity [17] [%] | residual activity [18] [%] | residual activity [19] [%] | residual activity [20] [%]
1 | COc1cc2nccc(Oc3ccc(NC(=O)Nc4cc(C)on4)c(Cl)c3)c2cc1OC | 105 |  |  |  |  |  |  |  |  |  |  |  |  |  |  |  |  |  |  | 
2 | COc1cc2ncnc(Nc3ccc(OCc4ccccc4)cc3)c2cc1OC | 101 | 2 | 20 | 11 | 79 | 64 | 101 | 85 | 97 | 98 | 97 | 105 | 99 | 100 | 160 | 104 | 119 | 102 | 105 | 104
3 | CCCCc1c(-c2ccc(OC)cc2)[nH]c2nccnc12 | 88 |  |  |  |  |  |  |  |  |  |  |  |  |  |  |  |  |  |  | 
4 | O=c1[nH]c2ccccc2n1C1CCN(Cc2ccc(-c3nc4cc5[nH]cnc5cc4nc3-c3ccccc3)cc2)CC1 | 103 | 59 | 55 | 51 | 95 | 72 | 101 | 80 | 85 | 100 | 94 | 110 | 94 | 112 | 123 | 108 | 106 | 101 | 98 | 98
5 | CCn1cnc2c(Nc3cccc(Cl)c3)nc(N[C@@H]3CCCC[C@@H]3N)nc21 | 96 | 2 | 54 | 11 | 8 | 0 | 43 | 7 | 66 | 91 | 68 | 74 | 24 | 123 | 119 | 132 | 136 |  | 81 | 85
6 | O=C1NC(=O)C(c2cn(CCCn3ccnc3)c3ccccc23)=C1Nc1ccccc1 | 78 |  |  |  |  |  |  |  |  |  |  |  |  |  |  |  |  |  |  | 
7 | O=C1NC(=O)c2c1c1c3ccccc3n3c1c1c2c2ccccc2n1C1CCC3O1 |  | 2 | 30 | 26 | 81 | 75 | 20 | 10 |  |  |  |  |  | 15 | 3 | 40 | 23 |  |  | 42
8 | O=C1Cc2c([nH]c3ccc(Br)cc23)-c2ccccc2N1 | 95 |  |  |  |  |  |  |  |  |  |  |  |  |  |  |  |  |  |  | 
9 | CCc1nc(-c2ccc(OC)cc2)[nH]c1-c1ccncc1 |  | 77 | 78 | 71 | 75 | 72 |  |  |  |  |  |  |  | 106 |  | 114 | 115 |  |  | 
10 | O=C1Nc2ccc3ncsc3c2/C1=C/c1c[nH]cn1 | 71 | 0 | 22 | 3 | 46 | 12 | 7 | 1 | 25 |  | 60 | 63 | 20 | 4 | 1 | 4 | 0 | 64 | 26 | 32
11 | O=[N+]([O-])/C=C/c1ccc2c(c1)OCO2 | 106 | 95 | 87 | 100 | 105 | 92 | 92 | 86 | 91 | 105 | 89 | 103 | 86 | 125 | 113 |  | 74 | 96 | 112 | 93
12 | Nc1nc(Nc2ccc(S(N)(=O)=O)cc2)nn1C(=S)Nc1c(F)cccc1F | 77 |  |  |  |  |  |  |  |  |  |  |  |  |  |  |  |  |  |  | 
13 | O=c1c(-c2ccc(F)cc2)c(-c2ccncc2)[nH]n1-c1ccc(Cl)cc1 | 101 |  |  |  |  |  |  |  |  | 99 |  |  |  |  |  |  |  |  |  | 
14 | COC(=O)[C@@]1(O)C[C@H]2O[C@]1(C)n1c3ccccc3c3c4c(c5c6ccccc6n2c5c31)C(=O)NC4 | 40 | 1 | 2 | 1 | 4 | 0 | 0 | 1 | 5 | 36 | 5 | 4 | 4 | 14 | 3 | 29 | 10 | 78 | 15 | 22
15 | COc1ccc2c(c[n+](C)c3c4cc5c(cc4ccc23)OCO5)c1OC |  | 62 | 87 | 74 | 92 | 63 |  | 72 | 82 | 96 | 93 | 99 | 91 | 126 |  | 97 | 83 |  |  | 
16 | CC(C)[C@H](CO)Nc1nc(Nc2cccc(Cl)c2)c2ncn(C(C)C)c2n1 | 97 | 3 | 70 | 34 | 4 | -1 | 75 | 23 | 82 |  |  | 95 | 44 |  |  | 134 | 57 | 97 | 49 | 88
17 | COc1ccc2c(c1)/C(=C/c1cnc[nH]1)C(=O)N2 |  |  | 41 | 14 | 67 | 25 | 23 | 3 |  |  | 76 |  | 42 |  |  | 42 | 4 |  | 52 | 
18 | O=C(c1cc2cc(O)ccc2[nH]1)c1cc2cc(O)ccc2[nH]1 | 79 |  |  |  |  |  |  |  |  |  |  |  |  |  |  |  |  |  |  | 
19 | C[S+]([O-])c1ccc(-c2nc(-c3ccc(F)cc3)c(-c3ccncc3)[nH]2)cc1 (stereo not given) | 109 | 42 | 109 | 52 | 76 | 35 | 104 | 100 | 104 | 107 | 102 | 109 | 108 | 86 | 49 |  | 34 | 102 | 97 | 110
